The list is not random: actives were taken first. Their share in the collection is about 4.2%.
VDR inhibitor: Inhibitors of the vitamin D receptor (VDR): qHTS | AID 504847, 2011 | 0.93% of 400,000 active | Potency, µM, inactives show max response, negative = inhibition, actives largely listed as inhibitors | VDR-SRC2-3 peptide fluorescence polarization, 2 h
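Two reagent solutions held at 4 deg C in the dark were dispensed, compounds pinned at 23 nl, and the mixture incubated 2 h at room temperature. Read-out: fluorescence polarization of VDR–SRC2-3 peptide binding.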
Sfp inh: qHTS Assay for Inhibitors of Bacillus subtilis Sfp phosphopantetheinyl transferase (PPTase); 4'-phosphopantetheinyl transferase ffp (Bacillus subtilis), Q9F4F7; Biochemical Sfp PPTase activity, qHTS; Potency, µM, inactives show largest response in the series, negative = inhibition, hits mostly inhibitors; 3.5% of 310,000 active; AID 1490, 2009;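 further: the enzyme is Sfp with the accession as filed and its product quenches rhodamine fluorescence; 0% = enzyme reaction without inhibitor and -100% = no enzyme wells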
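Fluorescence-quenching assay: 15 nM Sfp-PPTase preincubated 15 min at room temperature with compound, then 5 uM rhodamine-CoA and 12.5 uM BHQ-2-labelled YbbR peptide added. Fluorescence (ex 525/em 598 nm) read at start and after 30 min; difference gives rate.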
PLK1 PBD block: qHTS for Inhibitors of PLK1-PDB (polo-like kinase 1 - polo-box domain): Primary Screen. 2.8% of 360,000 active. Serine/threonine-protein kinase PLK1 (Homo sapiens), P53350. Potency, µM, inactives show max response, negative = inhibition, usual class: inhibitors. Plk1 PBD binding of FITC phosphopeptide, fluorescence polarization; further: series mostly up to about 57 µM; nearly all actives have a fitted effect of over 65% in size
ALOX12 inh: Primary qHTS assay for inhibitors of human arachidonate 12S-lipoxygenase (ALOX12): Round 2 | Polyunsaturated fatty acid lipoxygenase ALOX12 (Homo sapiens), P18054 | Potency, µM (titrated, usually from 108 µM), for inactives: top-dose activity change, negative = inhibition, actives largely listed as inhibitors | purified 12hLO, xylenol orange hydroperoxide absorbance | 1.1% of 580,000 active | AID 1671190, 2021
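Purified human 12hLO at 150 nM in 25 mM Hepes, 0.01% Triton X-100, pH 7.0, preincubated 15 min at room temperature with compound. Reaction started with 40 uM arachidonic acid, 30 min at room temperature. Hydroperoxide measured by Fe-xylenol orange, 573/405 nm absorbance ratio.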
Numbers without * were called inactive; ? = inconclusive; nt = no result given. The call rests on the fitted dose curve; in most records, active means well fitted curve in the direction sought with a large enough effect; inconclusive means small, poorly fitted or top-dose-only effect, or another doubt; inactive means no such curve, though single readings can be large; an effect the other way counts as inactive or inconclusive. Unless noted, on the % scale 0 is the no-effect control and ±100 the full control effect; potency means the concentration at half of the fitted maximal effect.

SMILES	VDR inhibitor	Sfp inh	PLK1 PBD block	ALOX12 inh
COc1ccccc1/C=C/C(=O)c1cc(Br)ccc1OC(=O)c1ccco1	?	nt	23.8µM*	?
CC1(C)CC(=O)C2=C(C1)NCN(Cc1ccc3c(c1)OCO3)C2	-7.7%	4.5%	26.7µM*	0.0%
COc1ccccc1S(=O)(=O)N(C)C[C@H]1Oc2cc(C#CCC3CCCC3)ccc2S(=O)(=O)N([C@H](C)CO)C[C@H]1C	nt	nt	-7.0%	20µM*
Cc1cccn2c(=O)c3cc(C(=O)NC4CCCCC4)c(=N)n(Cc4ccccc4)c3nc12	-9.5%	28.2µM*	2.0%	-12.2%
O=c1[nH]c2ccc(-c3csc(NC4CC4)n3)cc2[nH]1	nt	nt	nt	17.8µM*
CO[C@H]1C[C@@H]2CC[C@@H](C)[C@@](O)(O2)C(=O)C(=O)N2CCCC[C@H]2C(=O)O[C@H]([C@H](C)C[C@@H]2CC[C@@H](O)[C@H](OC)C2)CC(=O)[C@H](C)/C=C(/C)[C@@H](O)[C@@H](OC)C(=O)[C@H](C)C[C@H](C)C=C/C=C\C=C/1C	-23.6%	nt	nt	nt
Cn1c(=O)c2[nH]c(-c3ccccc3)c(O)c2n(C)c1=O	-19.3%	14.1µM*	26.7µM*	?
COc1ccccc1S(=O)(=O)N(C)C[C@@H]1Oc2cc(C#CCC(C)C)ccc2S(=O)(=O)N([C@H](C)CO)C[C@@H]1C	nt	nt	0.1%	0.0%
Nc1c(C(=O)O)sc2nc(-c3ccccc3)c3c(c12)CCCC3	-25.1%	35.5µM*	?	?
CC1(C)Cc2c(sc(NC(=O)Cc3ccccc3)c2C#N)CO1	7.8%	-3.9%	?	0.5%
O=C(c1ccccc1F)N1CCC2(CC1)CN(Cc1ccccc1)CC2CO (stereo not given)	nt	nt	nt	1.8%
Cc1cc(NS(=O)(=O)c2ccc(NC(=O)COc3ccc(Br)cc3)cc2)nc(C)n1	?	3.9%	2.67µM*	-17.1%
CCOc1ccccc1NC(=O)CC1C(=O)Nc2nc3ccccc3n21 (stereo not given)	nt	nt	nt	-1.7%
C[C@H](CO)N1C[C@H](C)[C@@H](CN(C)S(=O)(=O)c2ccc(F)cc2)Oc2ncc(Br)cc2C1=O	nt	nt	nt	-22.2%
Cc1cc(Cl)ccc1NC(=S)N(CCCN1CCOCC1)Cc1cccs1	?	44.7µM*	10.6µM*	4.3%
Cc1ccc(Cn2nc3n(c2=O)CCN(Cc2cc(C)ccc2C)C3=O)cc1	nt	nt	nt	-8.8%
O=C(Cn1ccc(=O)[nH]c1=O)N1C[C@H]2CC[C@@H]1CN(Cc1cscn1)C2	nt	nt	nt	8.91µM*
Cc1cccc(NC(=O)CN2CCc3cc4c(cc3C2)OCCCO4)c1	5.2%	?	-5.5%	?
O=C(Nc1ccc(F)cc1)C1C(c2ccccc2)C1(Cl)Cl (stereo not given)	-8.4%	-0.1%	-6.6%	7.08µM*
CC(C)Oc1ccc2c(NC(=O)CN3CCCC3=O)nn(Cc3ccccc3)c2c1	nt	nt	nt	6.0%
CCCC(C)c1nnc(NC(=O)C2CC(=O)N(CCc3ccc(F)cc3)C2)s1 (stereo not given)	?	28.2µM*	5.97µM*	?
CCCSc1cc(NCCOC(C)=O)c([N+](=O)[O-])c2nonc12	?	-17.1%	?	-7.3%
Cn1c(=O)n(Cc2ccccc2Cl)c2ccccc21	?	?	16.8µM*	-1.1%
CCN1CCN(CCNC(=O)c2ccc(/C=C3/Sc4ccccc4N(Cc4cccc(Cl)c4)C3=O)cc2)CC1	23.9%	50.1µM*	-0.8%	-9.9%
Cc1ccc(CNC(=O)c2ccc3nc(-c4ccccc4)c(-c4ccccc4)nc3c2)cc1	nt	nt	nt	-21.6%
SMILES	VDR inhibitor	Sfp inh	PLK1 PBD block	ALOX12 inh
O=C(NCCN1CCCCC1)C1CCN(c2cnn(CC3CC3)c(=O)c2)C1 (stereo not given)	nt	nt	nt	30.9%
C/C=C\C=C\C(=O)N1CC2(CC(c3cccc(NC(=O)CC(c4ccccc4)c4ccccc4)c3)=NO2)C[C@H]1C(N)=O (stereo not given in full)	?	44.7µM*	33.6µM*	nt
NNC(=O)CN1C(c2ccccc2Br)=Nc2ccc(Br)cc2C1c1ccccc1 (stereo not given)	70.8µM*	0.5%	-9.7%	17.1%
COCCNc1ncnc2c1cnn2-c1ccc(Cl)cc1	-8.5%	19.4%	2.7%	14.1µM*
COC(=O)[C@H](CC(C)C)NC(=O)Nc1ccc(S(N)(=O)=O)cc1	-0.2%	79.4µM*	-5.1%	-8.5%
COc1ccc(N2CC(C(=O)N3CCC(C(=O)NCc4cccc(OC)c4)C3)NC2=O)cc1 (stereo not given)	nt	nt	nt	10.8%
N#Cc1nc(COc2ccccc2)oc1N1CCN(Cc2ccccc2)CC1	-12.6%	12.4%	29.9µM*	?
Oc1ccc(-n2nnnc2SCc2ncc(-c3ccc(Cl)cc3)o2)cc1	nt	nt	nt	31.6µM*
CC(C)N(Cc1ccccc1)C(=S)Nc1cccnc1	6.5%	16.5%	-5.2%	-5.5%

Assay outcomes (PubChem BioAssay)
